# High-throughput results (PubChem BioAssay)
# The list is not random: actives were taken first. Their share in the collection is about 11%.
# MCF10A rerep – inducers of DNA re-replication in MCF 10A breast cells; MCF 10A DNA re-replication, Hoechst nuclear intensity, 48 h; Potency, µM (highest dose often 46.1 µM), for the others: at the highest dose activity, positive = re-replication, usual class: activators; 350,000 tested, 2.9% active; note: potency is the fitted concentration of half-maximal effect; % of control where 0% means no effect; nearly all actives have a fitted effect of over 50% in size
# RORg inh – ROR gamma (mouse) transcription inhibition; P51450; Drosophila S2 Gal4-RORgamma UAS-luciferase reporter, 20 h; Potency, µM (titrated, usually from 53.6 µM), for inactives: top-dose activity change, negative = inhibition, hits mostly inhibitors; 310,000 tested, 5.4% active; note: potency is the fitted concentration of half-maximal effect; % is set by controls: 0 for no effect and ±100 for the full control effect; nearly all actives have a fitted effect of over 60% in size
# Target sequence (P51450 whole entry, looked up, the tested form may be a part): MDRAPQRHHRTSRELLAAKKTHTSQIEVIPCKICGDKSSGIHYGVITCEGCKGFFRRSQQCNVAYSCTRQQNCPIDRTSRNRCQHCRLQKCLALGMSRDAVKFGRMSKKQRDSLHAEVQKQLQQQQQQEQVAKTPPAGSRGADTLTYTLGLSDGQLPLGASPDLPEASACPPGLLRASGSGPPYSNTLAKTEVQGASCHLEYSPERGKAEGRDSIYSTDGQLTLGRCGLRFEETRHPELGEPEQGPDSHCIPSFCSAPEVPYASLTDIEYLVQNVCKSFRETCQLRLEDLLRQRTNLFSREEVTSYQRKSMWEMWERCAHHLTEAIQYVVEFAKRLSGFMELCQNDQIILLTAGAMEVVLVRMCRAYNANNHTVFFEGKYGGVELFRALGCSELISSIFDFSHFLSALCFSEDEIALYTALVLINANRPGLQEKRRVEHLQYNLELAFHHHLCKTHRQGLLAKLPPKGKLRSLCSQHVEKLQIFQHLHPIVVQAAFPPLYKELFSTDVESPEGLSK
#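 Drosophila Schneider cells stably carrying a metallothionein-driven Gal4 DBD–ROR gamma fusion and a UAS-Photinus luciferase reporter were exposed to compound for 1 hr, then induced with copper sulfate (700 uM final) for 20 hr at ambient temperature before luminescence reading.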
# IL-1B inflam inh – blocks inflammasome-driven IL-1 beta release | THP-1 LPS/ATP IL-1B secretion, AlphaLISA, 16 h; active compounds read low | activity change, % at 57.5 µM | 360,000 tested, 4.7% active; in the data active = activity change below about -50%; inconclusive = mostly about -30% to -49%; note: % is set by controls: 0 for no effect and ±100 for the full control effect
#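 Secreted IL-1B measured by AlphaLISA bead assay after 16 h compound exposure of THP-1 cells; compounds (final up to 57.5 uM) added 1 h before LPS (250 ng/mL) and ATP (1.25 mM) stimulation; lower signal means less secretion.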
# VP16 counter – Gal4-VP16 reporter inhibition counter-screen; Drosophila S2 Gal4-VP16 UAS-luciferase, luminescence, 20 h; Potency, µM (doses to about 53.6 µM), for inactives: top-dose activity, negative = inhibition, most hits filed as inhibitors; 310,000 tested, 3.5% active; AID 2546;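 note: Gal4-VP16 expression switched on by copper sulfate through the metallothionein promoter; potency is the fitted concentration of half-maximal effect; % is set by controls: 0 for no effect and ±100 for the full control effect; nearly all actives have a fitted effect of over 50% in size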
# SW480 rerep – DNA re-replication induction in SW480 cells. SW480 DNA re-replication, Hoechst DNA content imaging, 48 h. Potency, µM (titrated, usually from 46.1 µM), for the others: at the top dose re-replication activation, hits mostly activators. 340,000 tested, 1.8% active. AID 624297; note: potency is the fitted concentration of half-maximal effect; % of control where 0% means no effect; nearly all actives have a fitted effect of over 55% in size
#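 Hoechst fluorescence of nuclei (405 nm excitation, 500-530 nm emission) measured by plate-scanning imager after 48 hr compound exposure at 37 C; re-replication scored as increased number of nuclei with elevated intensity.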
# * hit, by the source's call; ? = inconclusive; . = no result given; [ ] = dose if it differs, or a comment. Unless noted, calls come from the whole dose curve; as a rule, active = well fitted curve in the direction sought with a large enough effect; inconclusive = small, poorly fitted or top-dose-only effect, or another doubt; inactive = no such curve, though single readings can be large; an effect the other way counts as inactive or inconclusive.
SMILES,MCF10A rerep,RORg inh,IL-1B inflam inh,VP16 counter,SW480 rerep
CCOC(=O)N1N=C(c2ccc(OC)cc2)CC1(O)C(F)(F)F (configuration not stated),-1%,?,-12,?,-76%
COC(=O)CC1c2ccccc2C=C(C2CC2)N1C(=O)OC (configuration not stated),.,2%,.,-6%,.
OCc1cn(-c2ccccc2)nc1-c1cc2ccccc2o1,-1%,?,-16,11µM*,-2%
COc1cc(/C=N/NC(=O)c2cccc(S(=O)(=O)N3CCOCC3)c2)cc(OC)c1O,12%,-3%,8,5%,-15%[1.84 µM]
CCc1nc2ccc(C(=O)NCC3CCCCC3)cn2c1N(C)C(=O)c1cccc(OC)c1,.,.,0,.,.
Oc1c(Br)cc(Br)cc1CNc1cnc2ccccc2c1,23µM*,-2%,4,-21%,2%
CN(CC(=O)Nc1sc2c(c1C#N)CCCCC2)Cc1nc2ccccc2c(=O)[nH]1,?,13µM*,-6,-4%,-6%
COc1cc(NC(=O)c2cc(-c3ccc4c(c3)OCO4)on2)cc(OC)c1OC,19%,-19%,20,-21%,-25%
CC(C)(C)CC(=O)NC(=S)NCc1ccccc1,?,1.1µM*,84,8.9µM*,-2%
COc1ccc(CCNC(=O)COc2cccc3c2OC(C)(C)C3)cc1OC,9%,.,-13,.,4%
O=C(COC(=O)c1cc(NS(=O)(=O)c2cccs2)ccc1O)Nc1cc(Cl)ccc1Cl,2%,?,20,13µM*,-6%
CCC1CCCCN1S(=O)(=O)c1ccc(C(=O)N(CCCN(C)C)c2nc3cc4c(cc3s2)OCO4)cc1 (configuration not stated),?,?,-80*,?,?
O=C(O)c1ccc(S(=O)(=O)N(Cl)Cl)cc1,7%,0%,.,4%,-12%
Cc1ccc(C)c(Cn2nnc3c(=O)[nH]c(C(=O)NCc4ccco4)nc32)c1,37%,7%[10 µM],32,1%,19%
Cc1cc(C(F)(F)F)c(C#N)c(=O)[nH]1,-1%,-32%,15,-5%,-1%
COc1ccccc1CNC(=O)c1ccc(-c2ccccc2C(F)(F)F)o1,15µM*,?,-15,-30%,1%
CCN(C(=S)Nc1ccc(OC(F)F)cc1)C1CCCCC1,13%,?,?,-9%,1%
COC(=O)c1ccc2nc(Nc3nc4c(F)cc(F)cc4s3)sc2c1,2.3µM*,0.32µM*,22,1.1µM*,0.23µM*
Cc1ccc(NC(=O)c2ncn(CCCNCc3ccccn3)n2)cc1C,?,.,-17,.,10%
O=C(c1ccncc1)N1N=C(c2ccc(Br)cc2)CC1c1ccccc1O (configuration not stated),?,25%,-63*,-15%,6%
Cn1c(=O)c(C(=S)NC(=O)C2CC2)c(N)n(Cc2ccccc2)c1=O,.,1.3µM*,.,1µM*,.
O=C(COc1ccc(S(=O)(=O)N2CCOCC2)cc1)Nc1cccc([N+](=O)[O-])c1,1%,?,-20,-21%,-10%
CCC(C)C(NC(=O)c1ccccc1NC(=O)c1ccco1)C(=O)NNC(=O)c1ccc(OC)cc1 (configuration not stated),6%,?,-28,-15%,0%
O=C(Nc1cccc2c1CCCC2)c1cc(C2CCCCN2S(=O)(=O)c2cccs2)on1 (configuration not stated),.,.,20,.,.
CC(C)C[C@@H]1NC(=O)N(CCCn2ccnc2)C1=O,0%,-9%,18,-12%,-11%
SMILES,MCF10A rerep,RORg inh,IL-1B inflam inh,VP16 counter,SW480 rerep
CC(C)(C)OC(=O)NNC(=S)NCc1ccc(Cl)cc1,-2%,14µM*,-18,?,-6%
COC(=O)COc1ccc(C(=O)Cn2c(NCCCO)nc3ccccc32)cc1,3%,.,-93*,.,-17%
COc1cc(NC(=O)C2CC(=O)N(Cc3ccco3)C2)c(OC)cc1Cl (configuration not stated),-2%,.,13,.,-6%
COc1cc(Cl)c(CN2CCC(CCC(=O)NC3CC3)CC2)cc1OC,0.58µM*,-1%,32,-8%,-46%
FC(F)(F)c1cccc(NC(=S)N2CCCC2)c1,-8%,2%,17,0%,3%
CC(C)(C)c1ccc(C(O)c2ncc(-c3cccc(F)c3)[nH]2)cc1 (configuration not stated),.,.,-28,.,.
COCC(=O)N1CCC[C@@]2(CCN(c3ncccn3)C2)C1,.,-5%,.,6%,.
C=CCn1c(SCC(=O)N2CCOCC2)nc2sc3c(c2c1=O)CCCC3,21%,6%,-77*,16%,18%
O=C(NNC(=S)NCc1ccco1)c1ccccc1Br,4%,0.89µM*,-7,-20%,-14%
COCc1cc(C)nc(SCC(=O)Nc2nc(C)cs2)c1C#N,16µM*,-3%,-8,-8%,?
COC(=O)CSc1nc2sc3c(c2c(=O)n1-c1ccc(OC)cc1)CCN(C)C3,0%,21%,-1,-7%,1%
COc1ccc(NC(=S)NN(C)C(=S)Nc2ccc(OC)cc2)cc1,?,7.9µM*,30,?,3.7µM*
Cc1ccc(-c2ccc(/C=N/NC(N)=S)o2)cc1,?,0.56µM*,45,2.5µM*,-14%
CCN1C(=O)[C@H]2[C@H]3[C@H](O)[C@H](O)C/C(=N/O[C@@H](C)c4cn([C@H]5COC[C@H]5O)nn4)[C@@H]3CC[C@@H]2C1=O,.,-2%[10 µM],.,-10%[10 µM],.
CC(C)(C)NC(=O)C(c1ccc(O)cc1)N(C(=O)CCC(=O)Nc1ccccn1)c1ccc(F)cc1 (configuration not stated),-1%,24%,11,-1%,10%
CC(=O)OCC(=O)[C@@]1(O)CC[C@H]2[C@@H]3CCC4=CC(=O)C=C[C@]4(C)[C@H]3[C@@H](O)C[C@@]21C,4%,27%,?,3%,-3%
CCN(CC(=O)Nc1ccccc1C(F)(F)F)C(=O)c1ccc(=O)n(Cc2ccccc2)n1,2%,1%,3,-4%,0%
Oc1ccccc1C=NCc1ccccc1,12%,-18%,.,-12%,-3%
Cc1cccc(OCCCCCNCCO)c1,1%,7%,2,5%,2%
CC(C)Cc1ccc(S(=O)(=O)N2CCN(c3ccccn3)CC2)cc1,11%,15%,-3,2%,-6%
Cc1cccc(Nc2nc(-c3ccc(O)cc3O)cs2)n1,9%,4µM*,-90*,?,?
O=c1[nH]c2ccccc2nc1/C=C/c1ccc(O)cc1,8.2µM*,-45%,-76*,?,18µM*
CCOC(=O)c1nn(C)c2[nH]c(=O)n(C)c(=O)c12,2%,.,14,.,-4%
